This is a sample that favours compounds with a hit; in the whole collection about 6.7% have one here.
Pf Dd2 inh: inhibitors of Plasmodium falciparum Dd2 growth; P. falciparum Dd2 growth, SYBR Green, 72 h; hits give low values; activity change, % at 10 µM; AID 1159554; 94,000 tested, 2.3% active; in the data active = activity change below about -80%; inconclusive = no clear call, values can overlap the other calls
C diff growth: inhibitors of Clostridium difficile growth. 86,000 tested, 0.25% active. growth activity, negative = inhibition, % at 16 µg/mL (by protocol). AID 1259249. Clostridium difficile clinical isolate growth, OD600, 24 h; hits give low values;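 active = mean growth activity at or below -80% and every replicate also at or below -80%; inconclusive = mean at or below -80% but some replicate above -80%; inactive = mean growth activity above -80%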
T cruzi growth-1: blocks T. cruzi growth in NIH3T3 culture. 77,000 tested, 5.9% active. T. cruzi beta-gal in NIH3T3, GalScreen luminescence, 90 h. inhibition, % at 8.34 µM;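 active = mean inhibition above about 93%, with at least 55% of replicates each passing it, limit read from the data, passing the limit was not always enough; inconclusive = only one of those two conditions holds; inactive = neither condition holds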
T cruzi growth-2: blocks T. cruzi growth in NIH3T3 host cells | shares compounds with T cruzi growth-1 | T. cruzi beta-gal in NIH3T3, GalScreen luminescence, 90 h | inhibition, % at 8.35 µM | 5,600 tested, 72% active | AID 651739;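 active = mean replicate inhibition above about 95% and at least 55% of replicates individually reaching it, limit read from the data; inconclusive = only one of the two criteria is met; inactive = neither criterion is met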
T cruzi growth-3: Trypanosoma cruzi proliferation inhibition; shares compounds with T cruzi growth-1; T. cruzi beta-gal in NIH3T3, GalScreen luminescence, 90 h; inhibition, % at 2.09 µM; 5,600 tested, 21% active;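 active = mean inhibition above about 95%, with at least 55% of replicates also reaching it, limit read from the data; inconclusive = meets just one of the two conditions; inactive = meets neither condition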
NIH3T3 tox: cytotoxicity in mouse NIH/3T3 fibroblasts | 5,600 tested, 14% active | cytotoxicity (signal decrease), % at 8.35 µM | AID 651742 | shares compounds with T cruzi growth-1 | NIH/3T3 viability, CellTiter-Glo ATP luminescence, 90 h;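 active = mean signal decrease across replicates above about 35% based on untreated-well scatter, with enough replicates individually passing, limit read from the data; inconclusive = no rule stated though some were filed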
3T3 cytotox 2: cytotoxicity in mouse NIH/3T3 fibroblasts. 5,600 tested, 56% active. shares compounds with T cruzi growth-1. inhibition, % at 24.9 µM. NIH/3T3 viability, CellTiter-Glo ATP luminescence, 90 h;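 active = mean loss of cell viability signal at or above a set limit, and enough replicates individually reaching it; inconclusive = meets only the mean limit or only the replicate share; inactive = meets neither condition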
Numbers stand for hits; – = inactive; ? = inconclusive; · = no result given; ! = repeats disagree.

SMILES	Pf Dd2 inh	C diff growth	T cruzi growth-1	T cruzi growth-2	T cruzi growth-3	NIH3T3 tox	3T3 cytotox 2
C[C@@H]1CN([C@H](C)CO)C(=O)c2cc(NS(=O)(=O)c3ccc(Cl)cc3)ccc2O[C@H]1CN(C)Cc1ccc(C(F)(F)F)cc1	–	–	–	·	·	·	·
CC=Cc1ccc2n(c1=O)C[C@H]1[C@H](CO)[C@@H](C(=O)NCCC)[C@@H]2N1CC1CC1 (mixture of isomers)	–	–	101.5	–	–	–	–
Cc1ccc(S(=O)(=O)Nc2ccc3c(c2)C(=O)N([C@@H](C)CO)C[C@H](C)[C@H](CN(C)S(=O)(=O)c2ccccc2)OCCCC[C@@H](C)O3)cc1	–	–	105	106	–	–	53
O=C(Cc1cccnc1)N[C@H]1CC[C@H](CCn2cc(Cc3ccccc3)nn2)O[C@H]1CO	–	–	–	·	·	·	·
C[C@@H]1CCCCO[C@@H](CN(C)CC2CCCCC2)[C@H](C)CN([C@H](C)CO)C(=O)c2cc(NS(=O)(=O)c3ccc(Cl)cc3)ccc2O1	–	–	–	·	·	·	·
C[C@H](CO)N1C[C@H](C)[C@@H](CN(C)Cc2ccc(-c3ccccc3)cc2)Oc2ccc(NC(=O)Cn3cnnn3)cc2CC1=O	–	–	–	·	·	·	·
COc1ccc(C#Cc2ccc([C@@H]3[C@H]4CN(C(=O)Nc5ccccc5F)CCCCN4[C@H]3CO)cc2)cc1	–	–	–	·	·	·	·
C[C@@H]1CN([C@@H](C)CO)C(=O)c2cc(NC(=O)Nc3ccc4c(c3)OCO4)ccc2O[C@@H](C)CCCCO[C@@H]1CN(C)CC1CCCCC1	–	–	–	·	·	·	·
CCC(=O)N(C)C[C@@H]1Oc2cc(C#CCC3CCCC3)ccc2S(=O)(=O)N([C@@H](C)CO)C[C@@H]1C	–	–	97	?	–	–	104
COc1ccccc1C#Cc1ccc([C@H]2[C@@H](C#N)N(C(=O)C3CCC3)[C@@H]2CO)cc1	–	–	?	105.7	108.2	–	95.9
CCN1[C@@H]2Cn3c(ccc(-c4ccncc4)c3=O)[C@H]1[C@@H](C(=O)NCc1ccccc1)[C@@H]2CO	–	–	–	·	·	·	·
C[C@@H]1CN([C@H](C)CO)C(=O)c2cc(NC(=O)Nc3cccc4ccccc34)ccc2O[C@H]1CN(C)Cc1ccccc1	–	–	–	·	·	·	·
O=S(=O)(c1ccccc1F)N1CCCCN2[C@@H](CO)[C@@H](c3ccc(-c4ccncc4)cc3)[C@@H]2C1	–	–	?	107	–	–	27
CO[C@@H]1CN(C)C(=O)c2cc(NC(C)=O)ccc2OC[C@@H](C)N(C(=O)c2ccccc2F)C[C@H]1C	–	·	–	·	·	·	·
O=C(NCC[C@H]1CC[C@H](NC(=O)C2CC2)[C@H](CO)O1)Nc1ccc(C(F)(F)F)cc1	–	–	–	·	·	·	·
COCC#Cc1cnc2c(c1)C(=O)N([C@@H](C)CO)C[C@H](C)[C@@H](CN(C)C(C)=O)O2	–	–	–	·	·	·	·
COc1ccc(C#Cc2ccc([C@@H]3[C@@H](CO)N4CCCCN(C(=O)Nc5ccccc5)C[C@@H]34)cc2)cc1	–	–	111	–	–	–	102
C[C@@H]1CCCCO[C@H](CN(C)S(=O)(=O)c2ccc(Cl)cc2)[C@@H](C)CN([C@@H](C)CO)C(=O)c2cc(NC(=O)Nc3ccc4c(c3)OCO4)ccc2O1	-83	–	103	108	104	–	–
O=C(C[C@H]1CC[C@@H]2[C@H](COC[C@H](O)CN2Cc2cocn2)O1)NCc1cccc(F)c1	·	–	–	·	·	·	·
Cc1ccc(S(=O)(=O)N2CC[C@@H]3[C@H](CO)Nc4ccc(-c5cccc(C(=O)N(C)C)c5)cc4[C@@H]32)cc1	–	–	–	·	·	·	·
CCCC#Cc1ccc2c(c1)O[C@@H](CN(C)Cc1cccnc1)[C@@H](C)CN([C@@H](C)CO)S2(=O)=O	–	–	95.9	99.4	–	–	–
C[C@H](CO)N1C[C@H](C)[C@H](CN(C)C(=O)Nc2ccc(F)cc2)OCCCC[C@H](C)Oc2ccc(NC(=O)Nc3ccccc3)cc2C1=O	–	–	122.6	107.3	–	–	–
C[C@H](CO)N1C[C@H](C)[C@@H](CN(C)S(=O)(=O)c2ccc(Cl)cc2)OCc2cnnn2CCCC1=O	–	–	–	·	·	·	·
Cn1cnc(CCNC(=O)C[C@@H]2CC[C@H]3[C@@H](COC[C@@H](O)CN3C(=O)Nc3ccc(C(F)(F)F)cc3)O2)c1	–	–	107	–	–	–	–
C[C@H](CO)N1C[C@H](C)[C@H](CN(C)Cc2cncnc2)Oc2cc(/C=C/c3ccccc3)ccc2S1(=O)=O	–	–	–	·	·	·	·
SMILES	Pf Dd2 inh	C diff growth	T cruzi growth-1	T cruzi growth-2	T cruzi growth-3	NIH3T3 tox	3T3 cytotox 2
O=C(NCc1ccccn1)[C@@H]1[C@@H](CO)[C@@H]2Cn3c(cccc3=O)[C@@H]2N1CCc1ccccc1	·	–	–	·	·	·	·
C[C@@H]1CN([C@@H](C)CO)C(=O)c2cccc(NC(=O)C3CCOCC3)c2O[C@@H]1CN(C)Cc1ccccc1	–	–	–	·	·	·	·
C[C@@H]1CN([C@@H](C)CO)C(=O)c2cc(NC(=O)c3ccccc3)ccc2O[C@@H](C)CCCCO[C@@H]1CN(C)C(=O)Nc1ccc(C(F)(F)F)cc1	-87	–	?	104	101	–	80
C[C@@H]1CN([C@H](C)CO)C(=O)c2cc(N(C)C)ccc2O[C@@H](C)CCCCO[C@H]1CN(C)Cc1ccc(C(F)(F)F)cc1	–	–	120	99	113	–	106
CC(C)(C)[S@@](=O)N1Cc2cc(C(=O)NCCN3CCCC3)nc(-c3cccc(-c4ccc(C#N)cc4)c3)c2[C@H]1CCO	–	·	–	·	·	·	·
Cc1cccc(-c2ccc([C@H]3[C@@H](CO)N4CCCCN(C(=O)c5ccncc5)C[C@@H]34)cc2)c1	–	–	–	·	·	·	·
C/C=C/c1ccc2c(c1)O[C@@H](CN(C)Cc1ccc(C(=O)O)cc1)[C@@H](C)CN([C@H](C)CO)S2(=O)=O	–	–	·	·	·	·	·
C[C@H]1CN([C@@H](C)CO)S(=O)(=O)c2ccc(C#CCC3CCCC3)cc2O[C@@H]1CN(C)C(=O)CN(C)C	–	–	–	·	·	·	·
CO[C@@H]1CN(C)C(=O)c2ccc(NS(C)(=O)=O)cc2OC[C@@H](C)N(CC2CCOCC2)C[C@@H]1C	–	·	–	·	·	·	·
c1cncc(-c2ccc(C3[C@@H]4CN(Cc5ccc6c(c5)OCO6)C[C@H]3N4)cc2)c1 (stereo not given in full)	–	–	·	·	·	·	·
C[C@@H]1CN([C@H](C)CO)C(=O)Cc2cc(NC(=O)Nc3cccc4ccccc34)ccc2O[C@H]1CN(C)Cc1ccccc1	–	–	–	·	·	·	·
COC(=O)C[C@H]1CC[C@H]2[C@H](COc3ccc(NC(=O)c4cccc(Cl)c4)cc3C(=O)N2C)O1	·	–	–	·	·	·	·
O=C(NCC[C@@H]1CC[C@@H](NS(=O)(=O)c2cccc(F)c2)[C@@H](CO)O1)C1CCCCC1	–	–	·	·	·	·	·
CC(=O)N(C)C[C@@H]1Oc2cc(C#CC3CCCCC3)ccc2S(=O)(=O)N([C@H](C)CO)C[C@H]1C	–	–	?	108	–	–	64

Source: PubChem (Broad Institute)
